PREPL inh: PREPL enzyme inhibitors, primary screen, biochemical, fluorescence polarization. Prolyl endopeptidase-like (Homo sapiens), Q4J6C6. recombinant PREPL, fluorescence polarization activity-based probe. inhibition, % at 5.96 µM. actives 0.68% (n = 320,000). AID 2751, 2010; in the data active means inhibition above about 43%;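 further: 0% = enzyme with DMSO and 100% = wells lacking enzyme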
MEKK2 WT-MEK5: modulators of MEK5 binding to wildtype MEKK2, primary screen, biochemical, multiplex bead flow cytometry, Alexa488-MEK5. Mitogen-activated protein kinase kinase kinase 2 (Homo sapiens), Q9Y2U5. Alexa488-MEK5 binding to MEKK2 WT; actives lie on both sides. binding response (% of control), % at 10 µM. actives 1.1% (n = 290,000). AID 1531, 2009; in the data active means binding response below about 67% or above about 130%
MEKK2 mut-MEK5: MEK5 binding signal on mutant MEKK2 PB1, primary screen, biochemical, multiplex bead flow cytometry, Alexa488-MEK5 | Alexa488-MEK5 binding to MEKK2 mutant | percent response, % at 10 µM | actives 0.35% (n = 290,000) | AID 1530, 2009; in the data active means percent response above about 24%, passing the limit was not always enough
MEKK3 PB1 HTS: modulators of MEKK3-MEK5 PB1 binding, primary screen, biochemical, wildtype MEKK3, multiplex bead flow cytometry, Alexa488-MEK5 | Mitogen-activated protein kinase kinase kinase 3 (Homo sapiens), Q99759 | bead-based flow cytometry, Alexa488-MEK5 binding to MEKK3; actives lie on both sides; 0 = blocked by unlabeled MEK5, 100 = vehicle | binding response (% of control), % at 10 µM | actives 1.4% (n = 290,000) | AID 1529, 2009;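 active means binding response more than 3 SD above or below the average of its plate-row segment, actives on both sides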;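 further: Alexa488 bead fluorescence after subtracting the streptavidin-only scavenger bead signal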
ATG4B inhibitor: ATG4B protease inhibitors, primary screen, biochemical, fluorescence, uHTS; actives 0.51% (n = 340,000); AID 504462, 2011; Cysteine protease ATG4B (Homo sapiens), Q9Y4P1; ATG4B cleavage of LC3-PLA2, NBD-HPC fluorescence, 1 h; inhibition, % at 8.33 µM; in the data active means inhibition above about 40%
Target sequence (Q9Y4P1 whole entry, looked up): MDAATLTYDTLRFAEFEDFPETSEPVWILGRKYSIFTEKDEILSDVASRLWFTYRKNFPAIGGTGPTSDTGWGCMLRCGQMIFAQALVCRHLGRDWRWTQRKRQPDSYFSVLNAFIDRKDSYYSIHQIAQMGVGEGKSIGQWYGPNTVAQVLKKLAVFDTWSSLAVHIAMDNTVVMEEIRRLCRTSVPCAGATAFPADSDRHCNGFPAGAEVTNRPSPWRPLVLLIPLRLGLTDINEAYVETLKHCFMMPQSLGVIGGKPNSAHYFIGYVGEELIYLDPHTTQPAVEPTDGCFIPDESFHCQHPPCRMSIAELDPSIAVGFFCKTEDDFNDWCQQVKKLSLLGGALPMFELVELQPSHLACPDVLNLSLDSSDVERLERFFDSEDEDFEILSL
UBC13 inh: UBC13 polyubiquitin chain formation inhibitors, primary screen, biochemical, TR-FRET, uHTS. inhibition, % at 20 µM. actives 0.47% (n = 330,000). AID 485273, 2010; in the data active means inhibition above about 45%, passing the limit was not always enough
Target sequence (P61088 whole entry, looked up): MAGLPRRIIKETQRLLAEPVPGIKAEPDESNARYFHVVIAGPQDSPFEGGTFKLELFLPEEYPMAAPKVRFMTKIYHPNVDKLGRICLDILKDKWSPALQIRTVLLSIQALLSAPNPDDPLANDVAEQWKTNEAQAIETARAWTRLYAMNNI
MEKK2wt confirm: modulators of MEK5 binding to wildtype MEKK2, confirmation, biochemical, single concentration, multiplex bead flow cytometry | Alexa488-MEK5 binding to MEKK2 WT; actives lie on both sides | actives 2.4% (n = 5,900) | AID 1892, 2009 | shares compounds with MEKK3 PB1 HTS | binding response (% of control), % at 10 µM; in the data active means binding response below about 16% or above about 210%; inactive means in between
MEKK2mut-MEK5: mutant MEKK2 PB1-MEK5 binding signal retest – biochemical, single concentration, multiplex bead flow cytometry, confirmation. shares compounds with MEKK3 PB1 HTS. Alexa488-MEK5 binding to MEKK2 mutant. percent response, % at 10 µM. actives 2% (n = 5,900); in the data active means percent response mostly above about 71%, no sharp cut-off; inactive means mostly below about 38%;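 further: higher means compound restores mutant binding toward wildtype level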
MEKK3-MEK5 inh: MEKK3 wild-type PB1 binding to MEK5, inhibitors, confirmation, biochemical, bead multiplex flow cytometry, single concentration, wildtype; shares compounds with MEKK3 PB1 HTS; Alexa488-MEK5 binding to MEKK3; stronger effect = lower value; binding response (% of control), % at 10 µM; actives 1.8% (n = 5,900); AID 1894, 2009;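 active means binding response below 72% of control, or above a set upper limit, though filed actives all read lower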;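 further: 100% = DMSO only wells and 0% = binding blocked by excess unlabeled MEK5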
An asterisk follows results filed as active; / = no result given; [ ] = dose if it differs, or a comment. Shown are actives, neighbours in structure and some others; about 3.1% of the full set was active somewhere.

SMILES | PREPL inh | MEKK2 WT-MEK5 | MEKK2 mut-MEK5 | MEKK3 PB1 HTS | ATG4B inhibitor | UBC13 inh | MEKK2wt confirm | MEKK2mut-MEK5 | MEKK3-MEK5 inh
O=C(Nc1nc(-c2ccccc2)c(C(=O)c2ccccc2)s1)c1ccc(S(=O)(=O)N2CCCC2)cc1 | -3 | 102 | 0 | 135* | -5 | -7 | 100 | -9 | 101
CCOc1cc(CNCCCN2CCOCC2)cc(Cl)c1OCC(=O)NC(C)(C)C | 14 | 100 | -2 | 98 | -3 | -1 | / | / | /
OCCCNC(=S)Nc1ccc2nccnc2c1 | 6 | 91 | -5 | 96 | 1 | -24 | / | / | /
O=C(C[n+]1ccc(C(=O)NCCCO)cc1)c1cccc(Br)c1 | 5 | 122 | 21 | 130* | 6 | 3 | 105 | 0 | 100
Cc1cc(C)n2nc(-c3ccsc3-n3c(C)ccc3C)cc2n1 | 12 | 9.0*[inhibitor] | 1 | 94 | -11 | -10 | 96 | 3 | 103
Cc1ccc(CNC(=O)C(=O)NCC2OCCN2C(=O)c2cccs2)cc1 (stereo unspecified) | -3 | 103 | 0 | 135* | 3 | 5 | 104 | 2 | 105
CC(C)c1ccc(OCCCN2CCCC2)cc1 | -2 | 102 | 26* | 103 | 0 | 1 | 95 | -9 | 90
CCOC(=O)c1ccc(N2CCN(c3ccccc3F)CC2)c(NC(=O)Nc2ccccc2)c1 | 29 | 30*[inhibitor] | 9 | 102 | 2 | 11 | 106 | -2 | 103
COc1cc(O)c(C(CCN2CCCC2)c2ccc(N(C)C)cc2)c(OC)c1 (stereo unspecified) | 40 | 153* | 8 | 119 | -10 | 12 | 129 | 37 | 106
Cc1ccc2[nH]c(=O)c(CN(Cc3cccs3)C(=S)NCc3ccco3)cc2c1 | 0 | 100 | 1 | 130* | -3 | 2 | 96 | -5 | 100
CN1CCN(NC(=O)c2cccc(Br)c2)CC1 | 10 | 101 | 4 | 102 | 5 | -10 | / | / | /
Cc1ccc2nc(/C(C#N)=C\c3ccc(N4CCOCC4)o3)[nH]c2c1 | 0 | 46*[inhibitor] | 26* | 103 | -30 | -5 | 112 | 12 | 108
COc1ccc(S(=O)(=O)N(C)C(C)CCc2ccco2)cc1 (stereo unspecified) | -2 | 103 | 5 | 110 | 16 | -5 | / | / | /
CCOc1ccc(C(c2c(NC(=O)c3ccccc3)sc(C)c2C)N2CCN(CCO)CC2)cc1 (stereo unspecified) | 20 | 114 | -1 | 102 | -21 | 23 | / | / | /
COc1ccc(/C=C/C(=O)N2CCN(S(=O)(=O)/C=C/c3ccccc3)CC2)cc1OC | -5 | 108 | 0 | 145* | -15 | -4 | 102 | 6 | 104
CCOc1cc(N2CCCC2)ccc1[N+](=O)[O-] | -1 | 107 | 2 | 133* | 5 | -24 | 101 | -6 | 103
COc1ccc(Cn2nnnc2CN(Cc2cc3ccc(C)cc3[nH]c2=O)C2CCCC2)cc1 | 8 | 84 | -4 | 91 | 7 | -11 | / | / | /
NC(=O)C1CCN(C(=O)c2cc(Cl)c3c(c2)OCCO3)CC1 | -3 | / | / | / | 6 | -4 | / | / | /
CC1CCN(CCOCCOc2ccc(Cl)cc2Br)CC1 | 19 | 147* | 21 | 106 | -14 | 15 | 158 | 28 | 110
NS(=O)(=O)c1ccc(CCNC(=O)CSc2ccc(Cl)cc2)cc1 | -8 | 114 | 12 | 103 | -11 | 7 | / | / | /
CCN1C(=O)c2cccc3c(S(=O)(=O)NCc4ccccc4)ccc1c23 | -4 | / | / | / | -2 | 9 | / | / | /
CCN1CCN(Cc2ccc(NC(=O)c3ccc(C)c(NC(=O)C[C@@H]4NC(=O)[C@H](Cc5ccccc5)NC4=O)c3)cc2C(F)(F)F)CC1 | 4 | 97 | -8 | 93 | 0 | 2 | / | / | /
CCOC(=O)c1c(CSc2ccccc2)n(C)c2cc(Br)c(OCC(O)CNC(CO)(CO)CO)cc12 (stereo unspecified) | 3 | 95 | -10 | 69*[inhibitor] | 31 | / | 162 | 35 | 106
CCOC(=O)C1=CNS(=O)(=O)NC1c1ccc(Br)cc1F (stereo unspecified) | / | / | / | / | -2 | / | / | / | /
COc1cc(C2C(C#N)=C(N)Oc3cc(O)ccc32)cc(OC)c1OC (stereo unspecified) | 6 | 13*[inhibitor] | -21 | 10*[inhibitor] | 1 | 8 | 95 | -3 | 99
SMILES | PREPL inh | MEKK2 WT-MEK5 | MEKK2 mut-MEK5 | MEKK3 PB1 HTS | ATG4B inhibitor | UBC13 inh | MEKK2wt confirm | MEKK2mut-MEK5 | MEKK3-MEK5 inh
O=C(Nc1cccc(-c2cccc(Cl)c2)c1)C1CCN(Cc2ccc(CO)o2)CC1 | -40 | 153* | 22 | 105 | 2 | 25 | 126 | 23 | 109
Cc1cc(C)cc(N(C(C)C(=O)NCc2ccc3c(c2)OCO3)S(C)(=O)=O)c1 (stereo unspecified) | 4 | 104 | 4 | 104 | -4 | -3 | / | / | /
Fc1cccc(COc2ccccc2CNc2ccccc2)c1 | 15 | 115 | 1 | 97 | 20 | / | / | / | /
O=C(Nc1cccc(O)c1)C(Cc1ccccc1)N1C(=O)c2cccc3cccc(c23)C1=O (stereo unspecified) | 0 | 101 | 0 | 140* | -17 | -24 | 98 | -3 | 102
CCOCCCNC(=O)C1(O)c2ccccc2NC(=O)N1c1ccc(Cl)cc1 (stereo unspecified) | 1 | 106 | 7 | 107 | -7 | 2 | / | / | /
COc1ccc2cc(/C=N/O)c(Cl)nc2c1 | -6 | 77 | -3 | 67*[inhibitor] | -10 | 13 | 98 | 0 | 97
COC(=O)c1c(N)n(CCCN2CCOCC2)c2nc3ccccc3nc12 | 9 | 99 | 2 | 110 | -14 | -2 | / | / | /
Cc1ccc(Nc2nc(N)c3ccccc3n2)cc1Cl | 34 | 152* | 7 | 110 | -5 | 33 | 138 | 33 | 106
Nc1ccccc1C(=O)NC(=O)Nc1ccc(Oc2ncc(Br)cn2)c(Cl)c1 | / | / | / | / | -1 | / | / | / | /
CC(C)c1ccc(N(CC(=O)NC2CCCC2)C(=O)CCC(=O)Nc2ccccn2)cc1 | -5 | 101 | 5 | 102 | 2 | -1 | / | / | /

High-throughput results from PubChem.
